According to PubChem BioAssay (EPA / NIEHS):
Values joined by “and” are separate entries in the source; they are usually repeats but may differ in a detail not shown here. Equal entries are not always repeated. The source holds several records for some structures; these can differ, active in one and inactive in another. Active and inactive are the calls of the source. Rule for the calls: active = hit-call score of the fitted dose curve at least 0.9, where 1 is the maximum; inactive = score below 0.9.

Experiments:
[1] = read-out: Macrophage colony-stimulating factor (MCSF), CSF1 (gene 1435); assay: BSK_CASM3C_MCSF: BioMAP Diversity Plus: CASM3C Assay for Macrophage colony-stimulating factor (MCSF) Biomarker Activity (AID 2283044); details: primary human coronary artery smooth muscle cells; actives raise or lower the signal;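 note: M-CSF protein amount quantified by ELISA after 24 h exposure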
[2] = read-out: Low-density lipoprotein receptor (LDLR), LDLR (gene 3949); assay: BSK_CASM3C_LDLR: BioMAP Diversity Plus: CASM3C Assay for Low-density lipoprotein receptor (LDLR) Biomarker Activity (AID 2283045); details: primary human coronary artery smooth muscle cells; actives raise or lower the signal;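 note: LDLR protein level on the cell surface quantified by ELISA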
[3] = read-out: Monocyte Chemoattractant Protein-1 (MCP1), CCL2 (gene 6347); assay: BSK_CASM3C_MCP1: BioMAP Diversity Plus: CASM3C Assay for Monocyte Chemoattractant Protein-1 (MCP1) Biomarker Activity (AID 2283046); details: primary human coronary artery smooth muscle cells; actives raise or lower the signal;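 note: MCP-1 level quantified by ELISA 24 h after dosing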
[4] = BSK_CASM3C_Proliferation: Cell Proliferation Assessment in the BioMAP Diversity Plus: CASM3C Assay (AID 2283047); details: primary human coronary artery smooth muscle cells;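 note: sulforhodamine B total protein stain as relative cell number at 560 nm; sub-confluent cells exposed 48 h before staining; fitted both ways against DMSO so gain or loss of cell number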
[5] = read-out: Monokine induced gamma interferon (MIG), CXCL9 (gene 4283); assay: BSK_CASM3C_MIG: BioMAP Diversity Plus: CASM3C Assay for Monokine induced gamma interferon (MIG) Biomarker Activity (AID 2283048); details: primary human coronary artery smooth muscle cells; actives raise or lower the signal;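 note: MIG protein level measured by ELISA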
[6] = read-out: serum amyloid A (SAA), SAA1 (gene 6288); assay: BSK_CASM3C_SAA: BioMAP Diversity Plus: CASM3C Assay for serum amyloid A (SAA) Biomarker Activity (AID 2283049); details: primary human coronary artery smooth muscle cells; actives raise or lower the signal;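 note: SAA protein level quantified by ELISA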
[7] = BSK_CASM3C_SRB: Viability Assessment in the BioMAP Diversity Plus: CASM3C Assay (AID 2283050); details: primary human coronary artery smooth muscle cells;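 note: total protein by SRB staining as cytotoxicity measure in parallel cultures; cells exposed to compound for 24 h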
[8] = read-out: Thrombomodulin, THBD (gene 7056); assay: BSK_CASM3C_Thrombomodulin: BioMAP Diversity Plus: CASM3C Assay for Thrombomodulin Biomarker Activity (AID 2283051); details: primary human coronary artery smooth muscle cells; actives raise or lower the signal;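 note: thrombomodulin protein level measured by ELISA 24 h after dosing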
[9] = read-out: Tissue Factor, F3 (gene 2152); assay: BSK_CASM3C_TissueFactor: BioMAP Diversity Plus: CASM3C Assay for Tissue Factor Biomarker Activity (AID 2283052); details: primary human coronary artery smooth muscle cells; actives raise or lower the signal;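 note: cell surface tissue factor protein level read by ELISA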
[10] = read-out: Interferon-gamma inducible Protein 10 (IP10), CXCL10 (gene 3627); assay: BSK_hDFCGF_IP10: BioMAP Diversity Plus: hDFCGF Assay for Interferon-gamma inducible Protein 10 (IP10) Biomarker Activity (AID 2283053); details: primary human foreskin fibroblasts; actives raise or lower the signal
How it was run: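 Primary foreskin fibroblasts, human; 24 h compound exposure; IP-10 by ELISA; bidirectional fit vs DMSO.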

[11] = read-out: Urokinase-type plasminogen activator receptor (uPAR), PLAUR (gene 5329); assay: BSK_CASM3C_uPAR: BioMAP Diversity Plus: CASM3C Assay for Urokinase-type plasminogen activator receptor (uPAR) Biomarker Activity (AID 2283054); details: primary human coronary artery smooth muscle cells; actives raise or lower the signal;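 note: cell-surface uPAR protein level quantified by ELISA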
[12] = read-out: Vascular cell adhesion molecule 1 (VCAM1), VCAM1 (gene 7412); assay: BSK_CASM3C_VCAM1: BioMAP Diversity Plus: CASM3C Assay for Vascular cell adhesion molecule 1 (VCAM1) Biomarker Activity (AID 2283055); details: primary human coronary artery smooth muscle cells; actives raise or lower the signal;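 note: VCAM-1 protein level quantified by ELISA on the cells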
[13] = read-out: Collagen III, COL3A1 (gene 1281); assay: BSK_hDFCGF_CollagenIII: BioMAP Diversity Plus: hDFCGF Assay for Collagen III Biomarker Activity (AID 2283056); details: primary human foreskin fibroblasts; actives raise or lower the signal
How it was run: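 Human foreskin primary fibroblasts were exposed to test chemicals for 24 h, after which collagen III was quantified by ELISA. Activity was fitted bidirectionally against DMSO as negative control and baseline.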

[14] = read-out: Epidermal growth factor receptor (EGFR), EGFR (gene 1956); assay: BSK_hDFCGF_EGFR: BioMAP Diversity Plus: hDFCGF Assay for Epidermal growth factor receptor (EGFR) Biomarker Activity (AID 2283057); details: primary human foreskin fibroblasts; actives raise or lower the signal
How it was run: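 hDFCGF system, primary human foreskin fibroblasts; compound 24 h; EGFR measured by ELISA; DMSO = negative control/baseline; bidirectional fitting.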

[15] = read-out: Interleukin-8 (IL8), CXCL8 (gene 3576); assay: BSK_hDFCGF_IL8: BioMAP Diversity Plus: hDFCGF Assay for Interleukin-8 (IL8) Biomarker Activity (AID 2283058); details: primary human foreskin fibroblasts; actives raise or lower the signal
How it was run: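 hDFCGF human dermal fibroblasts; 24 h chemical exposure; IL-8 by ELISA; bidirectional curve fit vs DMSO baseline; gain or loss of signal scored.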

[16] = BSK_hDFCGF_Proliferation: Cell Proliferation Assessment in the BioMAP Diversity Plus: hDFCGF Assay (AID 2283059); details: primary human foreskin fibroblasts;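 note: curves fitted for both rise and fall of signal versus DMSO baseline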
How it was run: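 Steps: dose primary human dermal fibroblasts (foreskin); […] fix in 10% TCA; stain with 0.1% SRB; read 560 nm; fit gain or loss of signal against DMSO.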

[17] = read-out: Macrophage colony-stimulating factor (MCSF), CSF1 (gene 1435); assay: BSK_hDFCGF_MCSF: BioMAP Diversity Plus: hDFCGF Assay for Macrophage colony-stimulating factor (MCSF) Biomarker Activity (AID 2283060); details: primary human foreskin fibroblasts; actives raise or lower the signal
How it was run: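 Human foreskin primary fibroblasts were treated with test chemical for 24 h, and M-CSF was then measured by ELISA. Data were fitted bidirectionally against DMSO as the negative control and activity baseline.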

[18] = BSK_hDFCGF_SRB: Viability Assessment in the BioMAP Diversity Plus: hDFCGF Assay (AID 2283061); details: primary human foreskin fibroblasts;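 note: cells exposed to compound for 24 h before the read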
How it was run: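 Human foreskin primary fibroblasts were treated with compound and assessed 24 h after dosing. Total protein was measured by sulforhodamine B staining (0.1% SRB after 10% TCA fixation, 560 nm read) as a cytotoxicity marker, with bidirectional fitting against DMSO baseline.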

[19] = read-out: TIMP metallopeptidase inhibitor 1 (TIMP1), TIMP1 (gene 7076); assay: BSK_hDFCGF_TIMP1: BioMAP Diversity Plus: hDFCGF Assay for TIMP metallopeptidase inhibitor 1 (TIMP1) Biomarker Activity (AID 2283062); details: primary human foreskin fibroblasts; actives raise or lower the signal
How it was run: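 Primary human foreskin fibroblasts in the hDFCGF system were dosed with compound for 24 h, then TIMP-1 was measured by ELISA. Activity was fitted bidirectionally relative to DMSO control; parallel SRB staining assessed cytotoxicity.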

[20] = read-out: Monokine induced gamma interferon (MIG), CXCL9 (gene 4283); assay: BSK_hDFCGF_MIG: BioMAP Diversity Plus: hDFCGF Assay for Monokine induced gamma interferon (MIG) Biomarker Activity (AID 2283063); details: primary human foreskin fibroblasts; actives raise or lower the signal
How it was run: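 ELISA read-out of MIG from primary human dermal fibroblasts 24 h post-dosing. Gain or loss of signal fitted bidirectionally, DMSO as baseline.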

Measured: AC50

CC1(C)[C@H](C(=O)O[C@H](C#N)c2cccc(Oc3ccccc3)c2)[C@@H]1/C=C(\Cl)C(F)(F)F
active: [2] 3.39 µM | [8] 5.06 µM and 7.16 µM | [13] 9.08 µM | [16] 7.37 µM
inactive: [1] | [2] | [3] | [4] | [5] | [6] | [7] | [9] | [10] | [11] | [12] | [13] | [14] | [15] | [16] | [17] | [18] | [19] | [20]

CC(C)O.CC(C)O.OCCN(CCO)CCO.OCCN(CCO)CCO.[Ti]
active: [10] 30.9 µM | [17] 20 µM | [20] 30.6 µM
inactive: all other assays above

OCCN(CCO)CCO
inactive: all assays above

O=S(=O)(c1ccc(Cl)cc1)c1cc(Cl)c(Cl)cc1Cl
active: [8] 8.36 µM | [11] 20 µM | [12] 0.016 µM | [13] 3.97 µM | [16] 20 µM
inactive: all other assays above

C#CCOC(=O)/C=C(C)/C=C/CC(C)CCCC(C)C (stereo not drawn)
active: [9] 4.03 µM | [13] 12.6 µM | [17] 10 µM
inactive: all other assays above

CCC(C)(C#N)N=NC(C)(C#N)CC (stereo not drawn)
active: [1] 0.016 µM
inactive: all other assays above

Cc1c([N+](=O)[O-])c(C)c([N+](=O)[O-])c(C(C)(C)C)c1[N+](=O)[O-]
active: [16] 31.4 µM
inactive: all other assays above

Cc1ccc2nc3sc(=O)sc3nc2c1
active: [11] 2.14 µM | [16] 5 µM | [20] 7.3 µM
inactive: all other assays above

CC(C)=CC1C(C(=O)OCc2cccc(Oc3ccccc3)c2)C1(C)C (stereo not drawn)
active: [8] 10.4 µM | [9] 9.79 µM | [13] 7.5 µM | [16] 20 µM | [17] 7.43 µM | [18] 12.4 µM | [19] 12.5 µM
inactive: all other assays above

CCOP(=S)(OCC)OP(=S)(OCC)OCC
active: [4] 29 µM | [10] 29.6 µM | [12] 20 µM | [16] 23.2 µM
inactive: all other assays above

COc1ccccc1N
inactive: all assays above

OC(Cc1ccccc1Cl)(Cn1[nH]cnc1=S)C1(Cl)CC1 (stereo not drawn)
inactive: [1] | [3] | [4] | [5] | [8] | [14] | [15] | [18] | [19]
active: [2] 3.97 µM | [6] 5.29 µM | [7] 31.4 µM | [9] 15.3 µM | [10] 29.5 µM | [11] 32.5 µM | [12] 36.3 µM | [13] 9.86 µM | [16] 35.2 µM | [17] 15 µM | [20] 33.3 µM

CCOP(=S)(OCC)SCS(=O)(=O)C(C)(C)C
inactive: all assays above
